In PubChem BioAssay (Tox21):
Records with an inconclusive call do not appear. Calls of active or inactive are those of the source. Calls follow the shape of the dose curve; as a rule, active = well fitted curve in the direction sought with a large enough effect in the repeat runs; inconclusive = weak or mixed curves; inactive = no such curve, though single readings can be large; an effect the other way counts as inactive or inconclusive.

Columns and labels:
[1] = A CellTox Green Cytotoxicity Assay to monitor cytotoxicity in HepG2 cells - 16 hour (AID 1224876); also: nearly all actives have a fitted effect of over 45% in size
Method in brief: (§1)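 Cells and non-lytic dye reagent are dispensed together (600 HepG2 cells/well) and incubated 5 h before DMSO compound transfer. Kinetic fluorescence is then recorded in the same wells during 40 h at 37 C.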

[2] = qHTS RealTime-Glo MT Cell Viability Assay in HepG2 cells - 32 hour (AID 1224877); also: nearly all actives have a fitted effect of over 55% in size
Method in brief: (§2)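 Compound treatment began 5 h after plating HepG2 cells (600/well) with NanoLuc luciferase and prosubstrate. Plates stayed at 37 C for 40 h; luminescence was captured at six time points, 0 h through 40 h.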

[3] = A CellTox Green Cytotoxicity Assay to monitor cytotoxicity in HepG2 cells - 24 hour (AID 1224878); also: nearly all actives have a fitted effect of over 45% in size
Method in brief: as §1

[4] = A CellTox Green Cytotoxicity Assay to monitor cytotoxicity in HepG2 cells - 40 hour (AID 1224879); also: nearly all actives have a fitted effect of over 40% in size
Method in brief: as §1

[5] = qHTS RealTime-Glo MT Cell Viability Assay in HEK293 cells - 0 hour (AID 1224880); also: top concentration of the series differs between compounds; nearly all actives have a fitted effect of over 45% in size
Method in brief: (§3)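 Real-time viability in HEK293: signal arises when living cells convert a prosubstrate for NanoLuc in the medium, so luminescence tracks viable cell number. Compound (23 nL, DMSO) added 5 h post-seeding; kinetic reads at 0–40 h, 37 C.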

[6] = A CellTox Green Cytotoxicity Assay to monitor cytotoxicity in HEK293 cells - 32 hour (AID 1224881); also: nearly all actives have a fitted effect of over 40% in size
Method in brief: (§4)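 Cells (HEK293, 600/well) and dye reagent are dispensed together. After 5 h at 37 C, 23 nL compound is pinned in. Plates stay at 37 C for 40 h with fluorescence read at 0h, 8h, 16h, 24h, 32h and 40h.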

[7] = A CellTox Green Cytotoxicity Assay to monitor cytotoxicity in HepG2 cells - 0 hour (AID 1224882); also: nearly all actives have a fitted effect of over 35% in size
Method in brief: as §1

[8] = A CellTox Green Cytotoxicity Assay to monitor cytotoxicity in HepG2 cells - 32 hour (AID 1224883); also: nearly all actives have a fitted effect of over 50% in size
Method in brief: as §1

[9] = A CellTox Green Cytotoxicity Assay to monitor cytotoxicity in HEK293 cells - 8 hour (AID 1224884); also: nearly all actives have a fitted effect of over 35% in size
Method in brief: as §4

[10] = qHTS RealTime-Glo MT Cell Viability Assay in HepG2 cells - 16 hour (AID 1224885); also: nearly all actives have a fitted effect of over 50% in size
Method in brief: as §2

[11] = qHTS RealTime-Glo MT Cell Viability Assay in HEK293 cells - 24 hour (AID 1224886); also: top concentration of the series differs between compounds; nearly all actives have a fitted effect of over 50% in size
Method in brief: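 Quantitative high-throughput screen of the Tox21 10K library in HEK293: cells and RealTime-Glo reagents plated together, compound added at 5 h, luminescence monitored through 40 h at 37 C.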

[12] = qHTS RealTime-Glo MT Cell Viability Assay in HEK293 cells - 8 hour (AID 1224887); also: top concentration of the series differs between compounds; nearly all actives have a fitted effect of over 50% in size
Method in brief: as §3

[13] = A CellTox Green Cytotoxicity Assay to monitor cytotoxicity in HEK293 cells - 16 hour (AID 1224888); also: nearly all actives have a fitted effect of over 35% in size
Method in brief: as §4

[14] = qHTS RealTime-Glo MT Cell Viability Assay in HepG2 cells - 0 hour (AID 1224889); also: nearly all actives have a fitted effect of over 50% in size
Method in brief: as §2

[15] = A CellTox Green Cytotoxicity Assay to monitor cytotoxicity in HepG2 cells - 8 hour (AID 1224890); also: nearly all actives have a fitted effect of over 45% in size
Method in brief: as §1

[16] = qHTS assay to identify small molecule antagonists of the estrogen receptor alpha (ER-alpha) signaling pathway using the BG1 cell line in the presence of 0.1 nM 17-beta-estradiol - cell viability counter screen (AID 1259241); also: nearly all actives have a fitted effect of over 40% in size
Method in brief: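 The cell line endogenously expresses full-length ER-alpha and carries four EREs driving luciferase. Cells are cultured 5 days hormone-free, treated 22 hr with compounds and 0.1 nM estradiol, then viability is read by fluorescence.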

[17] = qHTS assay to identify small molecule antagonists of the androgen receptor (AR) signaling pathway using the MDA cell line in the presence of 0.5 nM R1881 - cell viability counter screen (AID 1259242); also: nearly all actives have a fitted effect of over 45% in size
Method in brief: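 Steps: plate MDA-kb2 cells, rest 5 hr at 37C without CO2; pin in compounds in DMSO; add R1881 to 0.5 nM final; incubate 16 hr; add CellTiter-Fluor, 30 min; read fluorescence.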

[18] = molecular target: Estrogen receptor (Homo sapiens) (UniProt P03372); assay: qHTS assay to identify small molecule antagonists of the estrogen receptor alpha (ER-alpha) signaling pathway using the BG1 cell line in the presence of 0.1 nM 17-beta-estradiol (AID 1259244); also: nearly all actives have a fitted effect of over 50% in size
Method in brief: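 Antagonist mode: compounds in DMSO are pinned onto VM7Luc4E2 reporter cells, 0.1 nM final 17beta-estradiol is added, and after 22 h at 37C luciferase luminescence is measured with ONE-Glo.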

[19] = molecular target: Androgen receptor (Homo sapiens) (UniProt P10275); assay: qHTS assay to identify small molecule antagonists of the androgen receptor (AR) signaling pathway using the MDA cell line in the presence of 0.5 nM R1881 (AID 1259243); also: nearly all actives have a fitted effect of over 50% in size
Method in brief: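 Stably transfected MDA-kb2 cells express luciferase from an MMTV promoter bearing both AR and GR response elements. Compounds plus 0.5 nM R1881 (final) were incubated 16 hr at 37C without CO2, then luminescence measured.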

Measured: Potency

Sequence of Estrogen receptor (Homo sapiens) (P03372 whole entry, looked up): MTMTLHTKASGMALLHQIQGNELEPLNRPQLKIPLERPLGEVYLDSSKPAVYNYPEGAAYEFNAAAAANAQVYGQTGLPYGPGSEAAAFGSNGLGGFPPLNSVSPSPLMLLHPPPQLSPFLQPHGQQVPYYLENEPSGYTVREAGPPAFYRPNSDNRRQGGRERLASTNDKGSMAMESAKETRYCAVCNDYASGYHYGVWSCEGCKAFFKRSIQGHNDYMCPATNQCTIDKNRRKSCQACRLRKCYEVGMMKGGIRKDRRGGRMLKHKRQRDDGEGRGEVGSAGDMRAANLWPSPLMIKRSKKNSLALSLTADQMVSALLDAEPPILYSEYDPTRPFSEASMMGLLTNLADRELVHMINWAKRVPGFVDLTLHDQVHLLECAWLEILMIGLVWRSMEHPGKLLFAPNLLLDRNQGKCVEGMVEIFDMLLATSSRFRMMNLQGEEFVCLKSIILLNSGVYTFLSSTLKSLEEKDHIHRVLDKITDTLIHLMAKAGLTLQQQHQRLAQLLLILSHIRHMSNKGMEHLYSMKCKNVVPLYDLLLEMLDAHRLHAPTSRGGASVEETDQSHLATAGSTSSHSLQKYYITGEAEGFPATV
Sequence of Androgen receptor (Homo sapiens) (P10275 whole entry, looked up): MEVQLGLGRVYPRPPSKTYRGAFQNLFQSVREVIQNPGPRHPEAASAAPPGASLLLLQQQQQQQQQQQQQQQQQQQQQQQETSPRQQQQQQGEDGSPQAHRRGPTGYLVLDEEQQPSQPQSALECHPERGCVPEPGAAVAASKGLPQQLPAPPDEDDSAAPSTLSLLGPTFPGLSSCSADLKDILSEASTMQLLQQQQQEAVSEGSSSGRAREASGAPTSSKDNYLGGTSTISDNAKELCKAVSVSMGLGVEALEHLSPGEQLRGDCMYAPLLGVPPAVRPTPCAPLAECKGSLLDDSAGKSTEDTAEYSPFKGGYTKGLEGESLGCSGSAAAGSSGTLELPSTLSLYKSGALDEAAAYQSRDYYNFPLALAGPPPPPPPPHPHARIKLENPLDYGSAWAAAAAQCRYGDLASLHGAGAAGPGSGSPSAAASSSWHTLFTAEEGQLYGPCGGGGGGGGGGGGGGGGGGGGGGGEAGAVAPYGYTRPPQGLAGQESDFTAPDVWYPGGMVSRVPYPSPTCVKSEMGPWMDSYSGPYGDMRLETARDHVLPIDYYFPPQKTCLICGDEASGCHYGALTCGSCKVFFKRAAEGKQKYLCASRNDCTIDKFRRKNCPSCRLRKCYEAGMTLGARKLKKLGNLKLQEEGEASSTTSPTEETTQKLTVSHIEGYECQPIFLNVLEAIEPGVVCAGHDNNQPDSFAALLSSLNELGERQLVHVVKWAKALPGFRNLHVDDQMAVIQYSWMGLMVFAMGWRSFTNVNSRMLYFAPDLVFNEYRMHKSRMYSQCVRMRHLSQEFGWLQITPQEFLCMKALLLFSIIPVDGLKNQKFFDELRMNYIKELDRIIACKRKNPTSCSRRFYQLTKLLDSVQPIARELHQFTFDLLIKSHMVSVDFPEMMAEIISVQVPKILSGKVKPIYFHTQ

c1ccc2cnccc2c1
inactive: [1] | [2] | [3] | [4] | [5] | [6] | [7] | [8] | [9] | [10] | [11] | [12] | [13] | [14] | [15] | [16] | [17] | [18]

CCc1occc(=O)c1O
inactive: [1] | [2] | [3] | [4] | [5] | [6] | [7] | [8] | [9] | [10] | [11] | [12] | [13] | [14] | [15] | [16] | [17]

CC1OCCC1=O (stereo unspecified)
inactive: [1] | [2] | [3] | [4] | [5] | [6] | [7] | [8] | [9] | [10] | [11] | [12] | [13] | [14] | [15] | [16] | [17]

O=C=NCC1CCCC(CN=C=O)C1 (stereo unspecified)
inactive: [1] | [2] | [3] | [4] | [5] | [6] | [7] | [8] | [9] | [10] | [11] | [12] | [13] | [14] | [15] | [16] | [17] | [18]

[O-][n+]1cccc(/C(Cl)=N/OC[C@@H](O)CN2CCCCC2)c1
inactive: [1] | [2] | [3] | [4] | [5] | [6] | [7] | [8] | [9] | [10] | [11] | [12] | [13] | [14] | [15] | [16] | [17] | [19] | [18]

CC(=O)O[C@H]1C[C@@H]2CC[C@@]1(C)C2(C)C
inactive: [1] | [2] | [3] | [4] | [5] | [6] | [7] | [8] | [9] | [10] | [11] | [12] | [13] | [14] | [15] | [16] | [17] | [19]

COc1cc(OC)nc(O[C@H](C(=O)O)C(OC)(c2ccccc2)c2ccccc2)n1
inactive: [1] | [2] | [3] | [4] | [5] | [6] | [7] | [8] | [9] | [10] | [11] | [12] | [13] | [14] | [15] | [16] | [17] | [19] | [18]
